Residual activity data for one compound are collected here from ChEMBL document CHEMBL2218924, “A broad activity screen in support of a chemogenomic map for kinase signalling research and drug discovery” (Biochem J, 2013).

Each structure is given as a SMILES string.

For test [1], the target named is T1, Ephrin type-A receptor 3 (Homo sapiens) (UniProt P29320).
T1 sequence (whole entry): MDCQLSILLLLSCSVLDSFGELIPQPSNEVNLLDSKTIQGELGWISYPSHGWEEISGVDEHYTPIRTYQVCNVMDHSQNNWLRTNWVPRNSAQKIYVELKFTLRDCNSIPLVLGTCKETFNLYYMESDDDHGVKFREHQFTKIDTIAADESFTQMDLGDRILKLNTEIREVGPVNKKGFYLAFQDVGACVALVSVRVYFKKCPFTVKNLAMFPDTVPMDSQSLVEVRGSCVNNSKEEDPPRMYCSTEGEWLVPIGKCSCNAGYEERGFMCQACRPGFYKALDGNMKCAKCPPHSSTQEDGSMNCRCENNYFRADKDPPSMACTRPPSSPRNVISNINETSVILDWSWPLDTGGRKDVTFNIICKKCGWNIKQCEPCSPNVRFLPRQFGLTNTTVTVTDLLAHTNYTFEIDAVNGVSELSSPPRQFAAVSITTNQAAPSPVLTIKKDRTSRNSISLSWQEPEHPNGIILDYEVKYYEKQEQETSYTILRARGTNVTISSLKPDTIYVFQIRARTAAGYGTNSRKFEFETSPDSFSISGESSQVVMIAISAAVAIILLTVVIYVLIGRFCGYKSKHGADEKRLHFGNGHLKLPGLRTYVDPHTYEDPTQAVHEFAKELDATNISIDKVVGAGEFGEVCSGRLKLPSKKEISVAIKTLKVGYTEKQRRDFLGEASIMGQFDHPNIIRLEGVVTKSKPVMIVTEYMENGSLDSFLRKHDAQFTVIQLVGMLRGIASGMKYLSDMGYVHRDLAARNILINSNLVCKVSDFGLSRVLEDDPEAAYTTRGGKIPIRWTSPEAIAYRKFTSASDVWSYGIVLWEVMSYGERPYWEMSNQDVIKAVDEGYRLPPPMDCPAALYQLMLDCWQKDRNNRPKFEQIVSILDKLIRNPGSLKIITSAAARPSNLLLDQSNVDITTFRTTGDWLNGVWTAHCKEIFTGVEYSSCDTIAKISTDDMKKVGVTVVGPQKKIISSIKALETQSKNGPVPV
The conditions noted are these: at 10 µM.

For test [2], the target named is Ephrin type-A receptor 4 (Homo sapiens) (UniProt P54764). The conditions noted are these: at 1 µM.
Test [3] has the same target. The conditions noted are these: at 10 µM.
Test [4] concerns the target Ephrin type-A receptor 5 (Homo sapiens) (UniProt P54756). The conditions noted are these: at 1 µM.
The target is the same in test [5]. Particulars: at 10 µM; call rule not given here.
The target of test [6] is Ephrin type-A receptor 7 (Homo sapiens) (UniProt Q15375). The conditions noted are these: at 10 µM.
Test [7] addresses T2, Ephrin type-A receptor 8 (Homo sapiens) (UniProt P29322).
T2 sequence (whole entry): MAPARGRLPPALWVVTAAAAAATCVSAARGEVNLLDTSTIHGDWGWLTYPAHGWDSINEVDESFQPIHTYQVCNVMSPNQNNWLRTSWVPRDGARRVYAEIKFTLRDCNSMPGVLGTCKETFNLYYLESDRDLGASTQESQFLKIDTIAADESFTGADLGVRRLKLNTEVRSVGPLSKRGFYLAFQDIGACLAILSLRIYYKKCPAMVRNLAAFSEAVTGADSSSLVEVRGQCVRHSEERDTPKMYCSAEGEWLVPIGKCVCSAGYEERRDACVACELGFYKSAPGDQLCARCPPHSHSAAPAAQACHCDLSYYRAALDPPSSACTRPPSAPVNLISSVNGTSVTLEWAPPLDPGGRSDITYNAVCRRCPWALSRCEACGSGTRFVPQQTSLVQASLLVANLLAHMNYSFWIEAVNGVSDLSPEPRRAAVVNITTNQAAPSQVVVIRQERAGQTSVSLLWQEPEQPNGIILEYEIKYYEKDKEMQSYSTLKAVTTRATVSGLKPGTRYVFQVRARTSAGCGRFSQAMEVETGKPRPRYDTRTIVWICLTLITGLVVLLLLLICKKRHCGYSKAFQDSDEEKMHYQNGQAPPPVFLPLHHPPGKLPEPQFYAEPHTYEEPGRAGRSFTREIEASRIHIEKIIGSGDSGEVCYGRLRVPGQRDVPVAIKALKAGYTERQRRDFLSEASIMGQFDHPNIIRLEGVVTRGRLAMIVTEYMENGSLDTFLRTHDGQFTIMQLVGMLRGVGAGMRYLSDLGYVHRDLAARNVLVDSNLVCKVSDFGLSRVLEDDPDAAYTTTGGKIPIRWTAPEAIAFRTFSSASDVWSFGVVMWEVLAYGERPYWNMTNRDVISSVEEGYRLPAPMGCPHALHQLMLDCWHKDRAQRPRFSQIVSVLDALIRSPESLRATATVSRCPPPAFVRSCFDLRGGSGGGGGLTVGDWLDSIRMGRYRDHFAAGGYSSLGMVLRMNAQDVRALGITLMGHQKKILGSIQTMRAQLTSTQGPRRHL
Particulars: at 1 µM.

Test [8] deals with T3, Ephrin type-B receptor 1 (Homo sapiens) (UniProt P54762).
T3 sequence (whole entry): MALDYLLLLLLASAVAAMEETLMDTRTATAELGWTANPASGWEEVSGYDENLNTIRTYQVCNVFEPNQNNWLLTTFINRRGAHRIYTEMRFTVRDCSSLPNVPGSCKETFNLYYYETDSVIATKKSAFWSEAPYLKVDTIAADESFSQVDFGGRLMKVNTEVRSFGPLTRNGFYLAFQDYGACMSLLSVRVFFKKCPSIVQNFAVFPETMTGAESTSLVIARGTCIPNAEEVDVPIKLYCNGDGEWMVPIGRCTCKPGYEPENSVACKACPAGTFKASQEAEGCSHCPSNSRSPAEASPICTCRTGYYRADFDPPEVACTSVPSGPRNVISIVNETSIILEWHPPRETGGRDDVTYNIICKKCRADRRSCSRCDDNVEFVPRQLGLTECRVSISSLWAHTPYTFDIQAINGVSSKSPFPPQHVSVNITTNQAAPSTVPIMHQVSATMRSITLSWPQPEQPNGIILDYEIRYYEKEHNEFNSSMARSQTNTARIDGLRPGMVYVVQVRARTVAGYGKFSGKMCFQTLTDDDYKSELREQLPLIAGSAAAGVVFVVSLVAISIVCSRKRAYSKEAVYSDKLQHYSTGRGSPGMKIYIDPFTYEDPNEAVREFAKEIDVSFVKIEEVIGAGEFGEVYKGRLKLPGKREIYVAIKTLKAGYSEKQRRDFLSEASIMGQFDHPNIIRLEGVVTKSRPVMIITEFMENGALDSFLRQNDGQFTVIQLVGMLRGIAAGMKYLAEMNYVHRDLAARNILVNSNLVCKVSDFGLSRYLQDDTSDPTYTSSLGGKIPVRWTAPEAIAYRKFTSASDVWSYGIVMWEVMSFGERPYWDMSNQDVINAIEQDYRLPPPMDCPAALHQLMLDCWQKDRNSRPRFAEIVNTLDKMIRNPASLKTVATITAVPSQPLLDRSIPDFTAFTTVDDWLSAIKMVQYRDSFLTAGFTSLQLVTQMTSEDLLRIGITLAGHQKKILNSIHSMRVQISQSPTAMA
The conditions noted are these: at 1 µM.

The target in test [9] is T3, Ephrin type-B receptor 1 (Homo sapiens). Particulars: at 10 µM.
The target in test [10] is T4, Ephrin type-B receptor 2 (Homo sapiens) (UniProt P29323).
T4 sequence (whole entry): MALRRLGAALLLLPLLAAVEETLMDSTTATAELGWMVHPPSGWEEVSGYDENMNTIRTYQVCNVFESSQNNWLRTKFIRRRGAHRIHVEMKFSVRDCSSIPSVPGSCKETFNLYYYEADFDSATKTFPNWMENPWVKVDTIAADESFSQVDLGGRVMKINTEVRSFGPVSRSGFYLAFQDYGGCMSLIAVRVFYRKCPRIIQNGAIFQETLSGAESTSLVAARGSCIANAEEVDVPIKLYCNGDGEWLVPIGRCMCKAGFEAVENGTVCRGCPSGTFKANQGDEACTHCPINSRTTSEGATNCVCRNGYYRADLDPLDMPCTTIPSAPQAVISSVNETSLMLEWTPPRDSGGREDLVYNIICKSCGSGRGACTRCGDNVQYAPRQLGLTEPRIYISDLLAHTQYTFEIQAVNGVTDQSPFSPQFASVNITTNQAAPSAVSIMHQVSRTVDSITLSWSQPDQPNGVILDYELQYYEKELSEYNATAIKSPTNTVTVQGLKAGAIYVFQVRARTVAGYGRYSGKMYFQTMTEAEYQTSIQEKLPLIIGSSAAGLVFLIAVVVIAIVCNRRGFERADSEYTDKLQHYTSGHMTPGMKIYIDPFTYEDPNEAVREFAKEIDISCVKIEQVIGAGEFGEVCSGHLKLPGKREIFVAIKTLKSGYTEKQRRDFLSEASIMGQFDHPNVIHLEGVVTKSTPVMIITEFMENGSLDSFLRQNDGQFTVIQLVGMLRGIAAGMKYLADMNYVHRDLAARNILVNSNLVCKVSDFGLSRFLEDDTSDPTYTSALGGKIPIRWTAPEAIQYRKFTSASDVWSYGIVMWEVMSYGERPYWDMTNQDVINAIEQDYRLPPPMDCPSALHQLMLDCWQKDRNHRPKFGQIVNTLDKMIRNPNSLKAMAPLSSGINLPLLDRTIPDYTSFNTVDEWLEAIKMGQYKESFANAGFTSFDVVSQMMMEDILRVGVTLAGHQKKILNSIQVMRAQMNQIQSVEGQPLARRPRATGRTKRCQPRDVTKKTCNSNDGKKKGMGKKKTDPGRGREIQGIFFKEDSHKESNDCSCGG
The conditions noted are these: at 1 µM.

Test [11] addresses T4, Ephrin type-B receptor 2 (Homo sapiens). Particulars: at 10 µM.
Test [12] addresses T5, Ephrin type-B receptor 3 (Homo sapiens) (UniProt P54753).
T5 sequence (whole entry): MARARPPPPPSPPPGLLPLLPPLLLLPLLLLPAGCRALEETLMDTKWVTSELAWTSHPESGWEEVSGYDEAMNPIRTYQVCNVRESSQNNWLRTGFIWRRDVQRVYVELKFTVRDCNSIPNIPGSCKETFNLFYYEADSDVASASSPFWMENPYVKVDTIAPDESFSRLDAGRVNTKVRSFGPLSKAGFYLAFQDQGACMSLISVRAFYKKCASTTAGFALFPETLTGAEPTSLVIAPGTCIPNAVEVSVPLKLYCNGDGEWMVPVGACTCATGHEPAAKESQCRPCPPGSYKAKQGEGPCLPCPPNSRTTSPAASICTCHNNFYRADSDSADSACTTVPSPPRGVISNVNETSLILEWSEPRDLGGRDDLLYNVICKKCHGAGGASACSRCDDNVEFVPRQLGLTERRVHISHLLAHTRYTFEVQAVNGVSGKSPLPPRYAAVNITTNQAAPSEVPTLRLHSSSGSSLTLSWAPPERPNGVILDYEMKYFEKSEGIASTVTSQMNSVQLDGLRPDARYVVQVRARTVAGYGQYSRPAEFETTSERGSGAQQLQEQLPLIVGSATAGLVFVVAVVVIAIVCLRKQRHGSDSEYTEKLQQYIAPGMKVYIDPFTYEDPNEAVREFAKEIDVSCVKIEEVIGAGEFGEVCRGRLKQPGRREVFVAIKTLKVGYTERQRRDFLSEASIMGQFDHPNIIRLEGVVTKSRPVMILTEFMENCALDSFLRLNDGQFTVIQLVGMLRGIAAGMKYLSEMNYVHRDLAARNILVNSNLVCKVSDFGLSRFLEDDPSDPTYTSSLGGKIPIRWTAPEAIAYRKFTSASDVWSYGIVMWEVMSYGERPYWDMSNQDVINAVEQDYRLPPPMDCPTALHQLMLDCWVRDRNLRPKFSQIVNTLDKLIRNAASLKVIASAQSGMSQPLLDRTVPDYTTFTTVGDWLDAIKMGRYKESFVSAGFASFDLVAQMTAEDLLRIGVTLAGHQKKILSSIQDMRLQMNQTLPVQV
The conditions noted are these: at 1 µM.

The target of test [13] is T5, Ephrin type-B receptor 3 (Homo sapiens). Particulars: at 10 µM.
Test [14] has as its target T6, Ephrin type-B receptor 4 (Homo sapiens) (UniProt P54760).
T6 sequence (whole entry): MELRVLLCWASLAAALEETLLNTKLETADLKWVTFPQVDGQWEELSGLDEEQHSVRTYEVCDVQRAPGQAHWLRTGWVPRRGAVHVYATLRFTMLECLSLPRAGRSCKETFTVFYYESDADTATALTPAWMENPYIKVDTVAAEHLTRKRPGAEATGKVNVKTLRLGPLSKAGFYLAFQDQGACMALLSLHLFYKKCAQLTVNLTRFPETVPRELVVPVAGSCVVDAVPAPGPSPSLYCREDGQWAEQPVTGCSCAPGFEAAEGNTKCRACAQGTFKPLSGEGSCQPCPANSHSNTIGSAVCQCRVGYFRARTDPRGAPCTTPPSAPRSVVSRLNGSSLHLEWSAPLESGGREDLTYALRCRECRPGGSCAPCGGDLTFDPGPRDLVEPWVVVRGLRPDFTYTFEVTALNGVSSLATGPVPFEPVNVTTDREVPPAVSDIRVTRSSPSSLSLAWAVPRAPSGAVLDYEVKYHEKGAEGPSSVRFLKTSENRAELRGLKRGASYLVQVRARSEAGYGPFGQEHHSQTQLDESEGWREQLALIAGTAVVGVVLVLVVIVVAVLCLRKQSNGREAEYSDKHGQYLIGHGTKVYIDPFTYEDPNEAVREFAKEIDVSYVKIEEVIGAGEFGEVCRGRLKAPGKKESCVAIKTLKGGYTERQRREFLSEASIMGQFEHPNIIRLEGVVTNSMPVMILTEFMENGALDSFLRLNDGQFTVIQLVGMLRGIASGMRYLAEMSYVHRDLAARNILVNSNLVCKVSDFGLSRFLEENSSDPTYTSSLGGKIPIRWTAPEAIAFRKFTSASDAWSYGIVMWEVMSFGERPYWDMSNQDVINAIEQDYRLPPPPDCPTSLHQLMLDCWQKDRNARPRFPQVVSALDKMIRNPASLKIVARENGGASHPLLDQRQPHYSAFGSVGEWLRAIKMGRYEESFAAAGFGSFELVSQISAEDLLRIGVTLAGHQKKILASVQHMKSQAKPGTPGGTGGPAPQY
Particulars: at 1 µM.

Test [15] deals with T6, Ephrin type-B receptor 4 (Homo sapiens). The conditions noted are these: at 10 µM.
Test [16] addresses Receptor tyrosine-protein kinase erbB-4 (Homo sapiens) (UniProt Q15303). Particulars: at 1 µM.
For test [17] the target is unchanged. Particulars: at 10 µM.
Test [18] deals with Focal adhesion kinase 1 (Homo sapiens) (UniProt Q05397). The conditions noted are these: at 1 µM.
Sequence of Focal adhesion kinase 1 (Homo sapiens) (Q05397 2-1052 limits assumed): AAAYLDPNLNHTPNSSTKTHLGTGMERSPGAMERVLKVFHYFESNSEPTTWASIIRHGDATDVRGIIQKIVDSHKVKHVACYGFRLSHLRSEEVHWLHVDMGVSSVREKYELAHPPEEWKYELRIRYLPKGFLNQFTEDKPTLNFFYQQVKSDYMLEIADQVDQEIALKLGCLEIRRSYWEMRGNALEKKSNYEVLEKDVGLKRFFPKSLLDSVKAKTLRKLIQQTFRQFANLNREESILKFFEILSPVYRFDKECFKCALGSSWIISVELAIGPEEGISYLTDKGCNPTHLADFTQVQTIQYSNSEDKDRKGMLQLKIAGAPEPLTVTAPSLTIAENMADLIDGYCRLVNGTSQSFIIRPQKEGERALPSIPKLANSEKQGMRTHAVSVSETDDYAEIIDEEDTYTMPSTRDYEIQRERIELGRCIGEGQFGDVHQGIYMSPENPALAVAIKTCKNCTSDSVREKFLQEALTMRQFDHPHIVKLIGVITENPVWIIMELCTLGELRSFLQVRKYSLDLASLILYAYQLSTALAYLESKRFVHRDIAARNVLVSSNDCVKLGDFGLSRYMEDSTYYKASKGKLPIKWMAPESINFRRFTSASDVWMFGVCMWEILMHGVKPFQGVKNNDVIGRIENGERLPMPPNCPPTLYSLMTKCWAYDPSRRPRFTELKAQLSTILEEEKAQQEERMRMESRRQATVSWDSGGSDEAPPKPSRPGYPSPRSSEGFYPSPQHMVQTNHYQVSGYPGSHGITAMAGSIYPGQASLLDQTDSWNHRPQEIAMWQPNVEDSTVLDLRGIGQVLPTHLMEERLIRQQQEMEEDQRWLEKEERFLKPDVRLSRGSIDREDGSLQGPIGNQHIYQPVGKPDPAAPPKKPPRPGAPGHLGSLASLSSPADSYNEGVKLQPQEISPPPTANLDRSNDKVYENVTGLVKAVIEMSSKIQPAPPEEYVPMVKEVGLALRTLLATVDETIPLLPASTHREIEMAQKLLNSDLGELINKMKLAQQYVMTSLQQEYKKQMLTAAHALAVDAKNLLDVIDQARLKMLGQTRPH

Sequence of Ephrin type-A receptor 5 (Homo sapiens) (P54756 whole entry): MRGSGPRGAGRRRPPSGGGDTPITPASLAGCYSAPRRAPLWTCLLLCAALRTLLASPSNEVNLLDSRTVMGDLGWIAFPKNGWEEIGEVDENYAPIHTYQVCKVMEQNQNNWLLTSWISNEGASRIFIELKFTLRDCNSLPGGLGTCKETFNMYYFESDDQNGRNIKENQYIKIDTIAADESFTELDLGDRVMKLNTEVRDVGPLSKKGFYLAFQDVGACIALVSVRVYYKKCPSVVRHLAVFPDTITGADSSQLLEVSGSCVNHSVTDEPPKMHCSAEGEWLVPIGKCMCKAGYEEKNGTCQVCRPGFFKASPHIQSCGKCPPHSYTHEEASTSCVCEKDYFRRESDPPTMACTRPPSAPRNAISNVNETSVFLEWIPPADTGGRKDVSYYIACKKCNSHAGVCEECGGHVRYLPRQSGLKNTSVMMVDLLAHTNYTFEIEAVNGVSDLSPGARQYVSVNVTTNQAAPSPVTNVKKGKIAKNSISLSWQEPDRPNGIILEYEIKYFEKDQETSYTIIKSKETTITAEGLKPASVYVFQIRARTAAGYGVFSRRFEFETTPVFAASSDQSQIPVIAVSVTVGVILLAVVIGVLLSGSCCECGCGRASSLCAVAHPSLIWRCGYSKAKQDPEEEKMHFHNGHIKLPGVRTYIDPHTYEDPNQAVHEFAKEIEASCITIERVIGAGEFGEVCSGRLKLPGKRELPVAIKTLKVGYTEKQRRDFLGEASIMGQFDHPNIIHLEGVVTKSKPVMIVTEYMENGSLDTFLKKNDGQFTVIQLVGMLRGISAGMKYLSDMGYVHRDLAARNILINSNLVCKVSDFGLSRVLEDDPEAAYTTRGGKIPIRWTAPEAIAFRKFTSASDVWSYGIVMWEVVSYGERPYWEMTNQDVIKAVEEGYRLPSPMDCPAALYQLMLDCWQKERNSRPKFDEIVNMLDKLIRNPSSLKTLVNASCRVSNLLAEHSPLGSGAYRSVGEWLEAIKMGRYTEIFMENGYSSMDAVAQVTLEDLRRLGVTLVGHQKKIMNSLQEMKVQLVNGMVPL
Sequence of Receptor tyrosine-protein kinase erbB-4 (Homo sapiens) (Q15303 whole entry): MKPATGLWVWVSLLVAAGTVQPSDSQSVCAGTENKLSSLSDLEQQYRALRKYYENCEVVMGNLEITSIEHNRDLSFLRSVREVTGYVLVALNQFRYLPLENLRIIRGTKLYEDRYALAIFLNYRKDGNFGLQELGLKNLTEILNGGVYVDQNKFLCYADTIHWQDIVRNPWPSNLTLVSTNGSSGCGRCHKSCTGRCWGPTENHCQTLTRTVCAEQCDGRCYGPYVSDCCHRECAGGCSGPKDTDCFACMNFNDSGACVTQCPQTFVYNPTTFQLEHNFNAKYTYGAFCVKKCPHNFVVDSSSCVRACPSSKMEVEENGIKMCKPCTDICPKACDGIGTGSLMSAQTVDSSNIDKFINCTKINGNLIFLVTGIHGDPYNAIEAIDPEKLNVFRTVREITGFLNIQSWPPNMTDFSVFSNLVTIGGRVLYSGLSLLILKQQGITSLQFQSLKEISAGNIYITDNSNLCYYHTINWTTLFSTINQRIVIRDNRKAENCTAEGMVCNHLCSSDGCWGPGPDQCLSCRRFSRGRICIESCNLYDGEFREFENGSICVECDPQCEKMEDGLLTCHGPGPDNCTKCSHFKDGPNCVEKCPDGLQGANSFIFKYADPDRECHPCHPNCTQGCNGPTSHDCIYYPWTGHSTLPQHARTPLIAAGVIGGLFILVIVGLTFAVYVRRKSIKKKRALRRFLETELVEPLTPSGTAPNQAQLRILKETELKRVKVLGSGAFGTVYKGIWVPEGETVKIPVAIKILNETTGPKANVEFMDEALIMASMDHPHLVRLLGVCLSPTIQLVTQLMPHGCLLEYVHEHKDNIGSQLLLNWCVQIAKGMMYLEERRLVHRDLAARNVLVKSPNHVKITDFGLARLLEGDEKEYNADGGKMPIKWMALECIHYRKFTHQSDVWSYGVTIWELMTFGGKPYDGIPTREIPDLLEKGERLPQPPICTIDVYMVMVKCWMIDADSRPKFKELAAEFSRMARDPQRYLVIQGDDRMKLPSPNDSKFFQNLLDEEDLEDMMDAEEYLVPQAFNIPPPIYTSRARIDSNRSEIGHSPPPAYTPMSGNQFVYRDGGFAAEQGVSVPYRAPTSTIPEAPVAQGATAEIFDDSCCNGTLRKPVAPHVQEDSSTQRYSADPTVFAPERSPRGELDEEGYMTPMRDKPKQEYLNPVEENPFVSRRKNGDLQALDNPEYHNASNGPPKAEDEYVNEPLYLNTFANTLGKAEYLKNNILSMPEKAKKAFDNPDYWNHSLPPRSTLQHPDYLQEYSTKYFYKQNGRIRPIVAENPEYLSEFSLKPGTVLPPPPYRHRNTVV
Sequence of Ephrin type-A receptor 4 (Homo sapiens) (P54764 whole entry): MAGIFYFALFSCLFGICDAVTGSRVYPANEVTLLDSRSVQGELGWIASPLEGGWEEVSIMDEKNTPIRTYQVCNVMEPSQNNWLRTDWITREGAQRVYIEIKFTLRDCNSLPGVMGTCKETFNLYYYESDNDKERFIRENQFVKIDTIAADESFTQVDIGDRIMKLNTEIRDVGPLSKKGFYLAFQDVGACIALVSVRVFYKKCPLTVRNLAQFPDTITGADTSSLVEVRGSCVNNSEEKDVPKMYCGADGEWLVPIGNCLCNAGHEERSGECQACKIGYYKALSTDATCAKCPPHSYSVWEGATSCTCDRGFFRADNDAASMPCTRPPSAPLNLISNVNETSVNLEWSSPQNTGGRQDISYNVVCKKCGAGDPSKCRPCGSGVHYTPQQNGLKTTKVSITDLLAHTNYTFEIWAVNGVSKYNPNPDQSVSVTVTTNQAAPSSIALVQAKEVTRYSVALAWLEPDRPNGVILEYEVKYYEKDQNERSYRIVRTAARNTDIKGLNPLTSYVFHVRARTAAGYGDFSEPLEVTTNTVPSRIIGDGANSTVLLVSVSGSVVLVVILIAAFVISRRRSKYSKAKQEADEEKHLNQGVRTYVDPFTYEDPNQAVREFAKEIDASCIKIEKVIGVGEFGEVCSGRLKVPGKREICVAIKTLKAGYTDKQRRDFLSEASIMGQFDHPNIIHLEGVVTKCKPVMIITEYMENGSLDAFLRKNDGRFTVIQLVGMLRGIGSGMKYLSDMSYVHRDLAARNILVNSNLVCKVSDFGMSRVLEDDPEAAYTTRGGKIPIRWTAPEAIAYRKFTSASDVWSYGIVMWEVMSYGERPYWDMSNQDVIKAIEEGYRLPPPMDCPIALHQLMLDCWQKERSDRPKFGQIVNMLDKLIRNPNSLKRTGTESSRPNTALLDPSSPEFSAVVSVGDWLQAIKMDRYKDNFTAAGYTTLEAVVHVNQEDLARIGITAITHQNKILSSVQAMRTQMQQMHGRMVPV

Consider `O=[N+]([O-])c1ccc(-c2nc(-c3ccc(F)cc3)c(-c3ccncc3)[nH]2)cc1`, for which the residual activity is 90% in [1]; 105% in test [2]; 107% in test [3]; 100% in test [4]; 94% in test [5]; 101% in test [6]. Moreover, the residual activity was 93% in [7]; 103% in test [8]; 94% in [9]; 111% in [10]; 109% in [11]; 126% (inactive) in [12]. Besides, the residual activity in test [13] is 82%; in test [14], 89%; in test [15], 76%; in [16], 76%; in test [17], 75%; in [18], 107%.
